# HCMV antiviral – human cytomegalovirus inhibition | HFF cells, HCMV-luciferase reporter, 72 h; active compounds read low | activity change, negative = inhibition, % at 57.5 µM | 4.5% of 410,000 active | AID 1259415; in the data active means activity change below about -60%; inconclusive means no clear call, values can overlap the other calls; inactive means above about -39%
#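 Luciferase read-out from HCMV-luciferase-infected HFFs (MOI 1 PFU/cell) 72 h post infection at 37C; compounds added after 16 h cell attachment; activity normalized between buffer-only basal and Salinomycin (10uM) inhibitor controls.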
# Vaccinia Venus – vaccinia inhibition (Venus reporter); Vaccinia virus Venus reporter expression, fluorescence; Potency, µM (series often up to 36.5 µM), inactives show at the highest dose activity change, negative = inhibition, hits mostly inhibitors; 0.46% of 330,000 active; AID 720580; calls by dose curve; tested in A549 cells; further: potency means the concentration at half of the fitted maximal effect; nearly all actives have a fitted effect of over 30% in size
# HCV inhibitor – HCV inhibition | Huh7.5.1 HCVcc-Cre infection, luciferase reporter, 44 h | Potency, µM (doses to about 41.8 µM), inactives show at the highest dose activity change, negative = inhibition, usual class: inhibitors | 3.4% of 340,000 active; active means well fitted inhibition curve with a large enough effect; inconclusive means small, poorly fitted or top-dose-only effect, or another doubt; inactive means no such curve, though single readings can be large or run the other way; further: potency means the concentration at half of the fitted maximal effect
#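 Compounds are dispensed onto cells plated 4 h earlier at 1,000 per well, with HCVcc-Cre virus (about 0.5 moi) added next. Following 44 h of culture, luminescent signal is measured for 15 sec after 15 min with substrate at room temperature.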
# Vaccinia mCherry – vaccinia inhibition (mCherry reporter); Vaccinia virus mCherry reporter infection, fluorescence; 0.63% of 310,000 active; Potency, µM (series often up to 36.5 µM), for the others: top-dose activity change, negative = inhibition, actives largely listed as inhibitors; calls by dose curve; tested in A549 cells; further: potency means the concentration at half of the fitted maximal effect; nearly all actives have a fitted effect of over 35% in size
# LASV entry inh – inhibitors of Lassa virus binding or cell entry | Potency, µM (doses to about 37.9 µM), for inactives: top-dose activity change, negative = inhibition, actives largely listed as inhibitors | AID 540256 | Lassa virus pseudotype entry inhibition, cell reporter | 1.2% of 300,000 active; calls by dose curve; tested in HEK293 cells; further: potency means the concentration at half of the fitted maximal effect; nearly all actives have a fitted effect of over 50% in size
# Marburg entry inh – Marburg virus entry inhibition; 1.8% of 300,000 active; Potency, µM (series often up to 37.8 µM), without a hit: top-dose activity change, negative = inhibition, usual class: inhibitors; Marburg virus pseudotyped entry inhibition, cell reporter; calls by dose curve; tested in HEK293 cells; further: potency means the concentration at half of the fitted maximal effect
# * marks the source's active call; other numbers are inactive results; i = inactive; ? = inconclusive; . = no result shown; ! = a repeat was not active; [ ] = another dose, or the depositor's remark. This is a sample that favours compounds with a hit; in the whole collection about 7.8% have one here. On the % scale 0 is the no-effect control and ±100 the full control effect.
SMILES,HCMV antiviral,Vaccinia Venus,HCV inhibitor,Vaccinia mCherry,LASV entry inh,Marburg entry inh
COc1ccc2c(c1)sc1ncc(C(=O)NCc3cccc(Cl)c3)c(=O)n12,6,-9%,.,3%,.,-11%[46.1 µM]
Cc1ccsc1C(=O)C1CCCN(Cc2cnc(N3CCOCC3)s2)C1 (stereo not given),-33,-13%,?,-22%,?,?
CC(C)(C)CC(C)(C)NC(=O)C(C1CC1)N1C(=O)C(=O)c2ccccc21 (stereo not given),22,.,.,.,.,.
COc1ccc(S(=O)(=O)N2CCCCCC2)cc1N(C)S(=O)(=O)c1ccc(Cl)cc1,-60*,-27%,?,?,-42%,?
Cc1cccc(-c2nn(-c3ccccc3)cc2CNCCO)c1,.,-27%,.,-13%,.,.
NS(=O)(=O)c1ccc(N/N=C/c2ccc(O)cc2O)c([N+](=O)[O-])c1,-78*,-25%,-28%,?,.,.
CC1(C)CCN2CCC(C)(C)c3c(O)ccc1c32,-91*,.,-24%,.,.,.
CCCCCn1c(Sc2ncccn2)nc2c1c(=O)[nH]c(=O)n2C,30,-1%,12%,.,-15%,10%
CCOC(=O)C1CCCN(Cc2cn3c(-c4ccc(Br)cc4)nnc3s2)C1 (stereo not given),14,-6%,.,-7%,?,.
Cc1oc(-c2ccc(Cl)cc2)nc1CN1CCCC(C(=O)NCCc2ccc(Cl)cc2)C1 (stereo not given),4,-19%,.,-29%,18%[46.1 µM],4%[46.1 µM]
COc1ccc(-c2nnc(SCC(=O)N(Cc3ccccc3)C(C)(C)C)o2)cc1OC,-95*,.,?,.,?,?
O=S(=O)(NC1CC(NS(=O)(=O)OCC(Cl)(Cl)Cl)C2CCCCC12)OCC(Cl)(Cl)Cl (stereo not given),.,11µM*,-8%,?,.,.
COc1cc(-c2cnc3c(NC=O)cc(-c4ccccc4Cl)cn23)cc(OC)c1OC,-77*,?,.,?,.,.
COc1ccc(C2=Nc3ccc(C)cc3NC(c3ccc(Cl)cc3)=N2)cc1,28,-8%,.,i,?,11%[46.1 µM]
Cc1ccc(-n2c(=O)c3c(C)c(C)sc3n(CC(=O)NCc3ccccc3)c2=O)cc1C,-26,-9%,.,-13%,2%[46.1 µM],0%[46.1 µM]
Cc1ccc(C(C)C)c(OCc2ccc(C(=O)N/N=C/c3ccc(C(=O)O)cc3)cc2)c1,0,.,-13%,.,.,.
CC1(C)OC(=O)C2(Cc3cc([N+](=O)[O-])ccc3N3CCCCCC32)C(=O)O1 (stereo not given),.,-18%,.,-22%,.,.
O=C(Nc1nc2ccc(Cl)cc2s1)C1CC1,-23,.,8.9µM*,.,.,.
Cc1ccc(-n2nc(C)c3c(C)cc(=O)n(CC(=O)NCc4ccc(OC(C)C)cc4)c32)cc1,13,-10%,.,-3%,-28%[46.1 µM],.
Cc1cccc(NC(=S)NCCSc2ccc(Cl)cc2)c1,-7,-9%,-26%,-12%,23%,?
COc1ccc(NS(=O)(=O)c2cc(C)ccc2NC(=O)c2cc(C)oc2C)cc1,5,?,13µM*!,.,?,?
CCNS(=O)(=O)c1c(C)cc(N2CCCC2=O)cc1C,-9,-15%,?,i,-7%,1%
CCC1CCc2sc(C(=O)NCc3ccccn3)cc2C1 (stereo not given),17,0%,-9%,i,9%[46.1 µM],?
COc1ccccc1C(c1c(N)n(C)c(=O)n(C)c1=O)C(C)[N+](=O)[O-] (stereo not given),-14,2%,2%,-9%,-22%[46.1 µM],-18%[46.1 µM]
Brc1cc2c(cc1CN1CCN(c3ccccc3)CC1)OCCO2,27,5%,3%,?,?,?
SMILES,HCMV antiviral,Vaccinia Venus,HCV inhibitor,Vaccinia mCherry,LASV entry inh,Marburg entry inh
COc1ccc(Nc2nc(Nc3ccc(OC)cc3)nc(-n3[nH]c(=O)c(C)c3C)n2)cc1,13,-28%,10µM*,?,-16%,?
Cc1ccc(CNC(=O)CC(C)CC2=NS(=O)(=O)c3ccccc3N2)cc1 (stereo not given),2,-10%,.,-8%,3%[46.1 µM],.
O=C(Nc1cc(Cl)ccc1Cl)C1(c2cccs2)CCOCC1,11,-6%,.,-19%,?,.
O=C(COC(=O)c1c2c(nc3ccccc13)/C(=C\c1ccco1)CC2)NC1CCCC1,-36,-23%,?,-23%,-11%,?
COc1cccc(/C=C2\Oc3ccc(O)cc3C2=O)c1O,-29,63%,-5%,-5%,?,?
CN1CCC(=C(c2ccccc2)c2ccc(Br)cc2)CC1,?,.,8.9µM*,.,.,.
O=C(Nc1nc2ccc(Cl)cc2s1)C1CCCO1 (stereo not given),34,-21%,-24%,.,?,?
CCOC(=O)c1ccccc1NC(=O)CSc1nc2ncccc2[nH]1,-30,-1%,.,-3%,4%[46.1 µM],.
COc1ccccc1CNC(=O)c1cc2sccc2n1Cc1ccc(F)cc1,-4,-11%,.,-19%,1%[46.1 µM],?
CCCOc1ccc(F)cc1-c1cc(C(=O)Nc2cc(OC)ccc2OC)[nH]n1,-80*,-15%,.,i,.,.
O=C(NCCCCc1ccccc1)Nc1cccc(F)c1,?,-24%,-10%,-17%,?,5%[46.1 µM]
COc1ccccc1CNC(=O)CSc1nc2ccccc2c(=O)n1CCCN1CCOCC1,-34,-25%,-16%,-18%,-4%,-11%[46.1 µM]
Cc1nnnn1/C(=C\c1ccccc1)C(=O)OCC(=O)NC(C)(C)C,-14,-28%,-21%,?,-19%,6.3µM*
O=C1Nc2ccccc2C(=O)N2[C@H](c3cccc(Br)c3)[C@@H]3C(=O)N(Cc4ccccc4)C(=O)[C@@H]3[C@H]12,-60*,0%,3%[8.37 µM],-16%,.,.
COC(=O)c1sc2cc(C(F)(F)F)cnc2c1-c1cccnc1,12,.,0.56µM*,.,5%,?
N#Cc1ccccc1NS(=O)(=O)c1ccc(N2CCCCS2(=O)=O)cc1,8,-1%,.,3%,-4%[46.1 µM],.
CCc1ccccc1NC(=S)N(CCc1ccncc1)C(C)C,-93*,.,10%,.,.,.
O=C(O)[C@@H]1C[C@H]1[C@@H](NP(=O)(c1ccccc1)c1ccccc1)c1ccccc1,-99*,-17%,-1%[8.37 µM],i,14%,3%
CC(=O)Nc1ccc(Nc2nc(C)c([N+](=O)[O-])c(Nc3ccccc3)n2)cc1,-22,?,?,-21%,?,?
CC1CCCCN1C(=O)Cn1cc(C=C2C(=O)N(C)C(=O)N(C)C2=O)c2ccccc21 (stereo not given),-63*,-10%,23%,i,-4%,-14%
O=c1[nH]c2ccccc2n1C1CCN(C(c2nnnn2-c2ccc3c(c2)OCCO3)C2CC2)CC1 (stereo not given),?,-24%,.,-7%,.,.
CC1Cc2cc(S(=O)(=O)NCc3ccccc3)ccc2N1C(=O)C1CCC1 (stereo not given),-11,-5%,?,-9%,?,?
OC(CNCc1ccccc1)Cn1ccc2ccccc21 (stereo not given),-6,.,11µM*,.,?,?
CCN(CC)S(=O)(=O)c1cccc(C(=O)N[C@H](C(=O)NCc2ccccc2F)C(C)C)c1,6,.,-24%,.,-28%,-29%
